Inhibition data for six compounds are collected here from ChEMBL document CHEMBL1961873, “Compounds: GSK PKIS; Assays: Nanosyn kinase panel” (2012).

Structures are written as SMILES.

Assay [1] has as its target T1, Serine/threonine-protein kinase TBK1 (Homo sapiens) (UniProt Q9UHD2).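 Further: values are mean inhibition of TBK1, screened as part of the GSK published kinase inhibitor set.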
T1 sequence (whole entry): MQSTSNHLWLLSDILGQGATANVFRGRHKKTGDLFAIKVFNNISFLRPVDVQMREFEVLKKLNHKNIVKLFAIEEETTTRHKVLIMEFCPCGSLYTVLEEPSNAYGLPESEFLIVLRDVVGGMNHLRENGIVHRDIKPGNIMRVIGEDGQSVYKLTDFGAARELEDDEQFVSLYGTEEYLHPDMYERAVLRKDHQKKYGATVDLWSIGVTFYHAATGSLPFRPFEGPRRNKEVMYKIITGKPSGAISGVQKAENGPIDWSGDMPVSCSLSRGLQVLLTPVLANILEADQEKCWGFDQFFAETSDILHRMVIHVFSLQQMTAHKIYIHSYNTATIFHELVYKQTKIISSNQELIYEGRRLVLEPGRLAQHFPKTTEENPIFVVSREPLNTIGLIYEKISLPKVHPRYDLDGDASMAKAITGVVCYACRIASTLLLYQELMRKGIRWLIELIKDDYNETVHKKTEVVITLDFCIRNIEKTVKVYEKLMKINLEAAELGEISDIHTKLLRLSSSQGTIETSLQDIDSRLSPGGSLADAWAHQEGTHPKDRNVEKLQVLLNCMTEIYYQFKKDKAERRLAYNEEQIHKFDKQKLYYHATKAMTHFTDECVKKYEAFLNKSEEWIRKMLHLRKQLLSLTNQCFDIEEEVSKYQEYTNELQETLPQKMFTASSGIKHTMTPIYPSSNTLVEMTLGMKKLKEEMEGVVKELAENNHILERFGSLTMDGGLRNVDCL
Particulars: at 1 µM.

Assay [2] addresses T2, Testis-specific serine/threonine-protein kinase 1 (Homo sapiens) (UniProt Q9BXA7).
T2 sequence (whole entry): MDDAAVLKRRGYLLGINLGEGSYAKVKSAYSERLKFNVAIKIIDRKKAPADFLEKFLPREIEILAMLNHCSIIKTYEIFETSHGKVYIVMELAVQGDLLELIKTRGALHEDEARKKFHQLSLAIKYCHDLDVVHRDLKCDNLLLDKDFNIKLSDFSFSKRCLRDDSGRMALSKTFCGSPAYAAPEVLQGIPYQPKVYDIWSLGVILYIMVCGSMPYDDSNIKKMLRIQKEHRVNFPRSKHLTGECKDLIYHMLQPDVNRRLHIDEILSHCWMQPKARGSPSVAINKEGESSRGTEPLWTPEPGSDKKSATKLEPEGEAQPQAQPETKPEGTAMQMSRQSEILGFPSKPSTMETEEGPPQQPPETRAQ
The following applies: at 0.1 µM.

For assay [3], the target named is T2, Testis-specific serine/threonine-protein kinase 1 (Homo sapiens). The following applies: at 1 µM.
Assay [4] deals with T3, Testis-specific serine/threonine-protein kinase 2 (Homo sapiens) (UniProt Q96PF2).
T3 sequence (whole entry): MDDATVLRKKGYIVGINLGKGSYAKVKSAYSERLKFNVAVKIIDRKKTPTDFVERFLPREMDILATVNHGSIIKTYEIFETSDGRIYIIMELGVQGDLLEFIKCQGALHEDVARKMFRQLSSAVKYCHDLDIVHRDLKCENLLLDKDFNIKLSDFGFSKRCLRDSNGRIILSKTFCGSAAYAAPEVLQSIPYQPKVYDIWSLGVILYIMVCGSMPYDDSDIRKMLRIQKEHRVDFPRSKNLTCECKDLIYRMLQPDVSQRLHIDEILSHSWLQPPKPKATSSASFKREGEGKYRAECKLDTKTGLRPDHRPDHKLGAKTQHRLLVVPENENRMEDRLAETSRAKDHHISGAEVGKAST
The following applies: at 0.1 µM.

The target of assay [5] is T3, Testis-specific serine/threonine-protein kinase 2 (Homo sapiens). The following applies: at 1 µM.
The target of assay [6] is Casein kinase I isoform alpha (Homo sapiens) (UniProt P48729). Particulars: at 0.1 µM.
Casein kinase I isoform alpha (Homo sapiens), sequence (P48729 2-337 limits assumed): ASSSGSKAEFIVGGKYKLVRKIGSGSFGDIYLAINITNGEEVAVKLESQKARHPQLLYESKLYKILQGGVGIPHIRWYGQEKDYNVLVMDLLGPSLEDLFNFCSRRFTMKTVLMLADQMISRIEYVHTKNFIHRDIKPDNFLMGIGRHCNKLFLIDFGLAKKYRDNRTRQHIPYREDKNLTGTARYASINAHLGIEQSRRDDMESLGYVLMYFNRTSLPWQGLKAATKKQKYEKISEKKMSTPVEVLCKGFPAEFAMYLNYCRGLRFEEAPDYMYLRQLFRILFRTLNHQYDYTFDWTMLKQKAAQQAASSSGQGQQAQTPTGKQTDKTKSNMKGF
Assay [7] has the same target. Particulars: at 1 µM.
Assay [8] addresses Casein kinase I isoform gamma-1 (Homo sapiens) (UniProt Q9HCP0). The following applies: at 0.1 µM.
For assay [9] the target is unchanged. Particulars: at 1 µM.
The target in assay [10] is Casein kinase I isoform gamma-2 (Homo sapiens) (UniProt P78368). The following applies: at 0.1 µM.
Casein kinase I isoform gamma-2 (Homo sapiens), sequence (P78368 whole entry, looked up, canonical isoform): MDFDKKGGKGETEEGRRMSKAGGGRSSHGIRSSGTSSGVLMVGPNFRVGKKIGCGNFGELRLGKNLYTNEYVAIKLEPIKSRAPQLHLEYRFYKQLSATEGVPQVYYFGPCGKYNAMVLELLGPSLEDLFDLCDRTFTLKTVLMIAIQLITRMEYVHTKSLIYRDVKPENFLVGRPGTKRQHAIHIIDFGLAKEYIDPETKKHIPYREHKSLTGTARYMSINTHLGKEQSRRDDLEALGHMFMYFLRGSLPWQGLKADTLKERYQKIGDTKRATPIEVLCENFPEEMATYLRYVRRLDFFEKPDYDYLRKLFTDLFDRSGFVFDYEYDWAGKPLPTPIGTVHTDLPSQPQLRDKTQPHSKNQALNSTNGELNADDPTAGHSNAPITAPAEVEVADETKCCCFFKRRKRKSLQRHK
Assay [11] shares this target. The following applies: at 1 µM.
Assay [12] addresses Casein kinase I isoform gamma-3 (Homo sapiens) (UniProt Q9Y6M4). Particulars: at 0.1 µM.
For assay [13] the target is unchanged. The following applies: at 1 µM.
Assay [14] has as its target Cyclin-dependent kinase 1 (Homo sapiens) (UniProt P06493). Particulars: at 0.1 µM.
Assay [15] has the same target. The following applies: at 1 µM.
In assay [16] the target is Cyclin-dependent kinase 2 (Homo sapiens) (UniProt P24941). The following applies: at 0.1 µM.
Assay [17] shares this target. Particulars: at 1 µM.
Assay [18] shares this target. Particulars: at 0.1 µM. This is another data set of the same source.
The target is the same in assay [19]. The following applies: at 1 µM. This is another data set of the same source.
Assay [20] has as its target CDK3/Cyclin E (Homo sapiens) (UniProt P24864+Q00526). The following applies: at 0.1 µM.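 Further: reported percentages are mean inhibition values.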

CDK3/Cyclin E (Homo sapiens), sequence (P24864 whole entry, looked up): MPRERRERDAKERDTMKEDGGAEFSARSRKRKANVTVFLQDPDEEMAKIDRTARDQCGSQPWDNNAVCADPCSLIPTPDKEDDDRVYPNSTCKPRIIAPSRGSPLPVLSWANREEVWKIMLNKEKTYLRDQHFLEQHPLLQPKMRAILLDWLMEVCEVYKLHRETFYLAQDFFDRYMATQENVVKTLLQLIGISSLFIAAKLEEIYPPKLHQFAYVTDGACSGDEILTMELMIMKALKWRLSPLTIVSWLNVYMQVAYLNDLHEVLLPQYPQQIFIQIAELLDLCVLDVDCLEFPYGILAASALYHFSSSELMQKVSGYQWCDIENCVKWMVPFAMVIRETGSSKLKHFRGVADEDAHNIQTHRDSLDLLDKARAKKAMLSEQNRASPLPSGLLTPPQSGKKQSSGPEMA
CDK3/Cyclin E (Homo sapiens), sequence (Q00526 whole entry, looked up): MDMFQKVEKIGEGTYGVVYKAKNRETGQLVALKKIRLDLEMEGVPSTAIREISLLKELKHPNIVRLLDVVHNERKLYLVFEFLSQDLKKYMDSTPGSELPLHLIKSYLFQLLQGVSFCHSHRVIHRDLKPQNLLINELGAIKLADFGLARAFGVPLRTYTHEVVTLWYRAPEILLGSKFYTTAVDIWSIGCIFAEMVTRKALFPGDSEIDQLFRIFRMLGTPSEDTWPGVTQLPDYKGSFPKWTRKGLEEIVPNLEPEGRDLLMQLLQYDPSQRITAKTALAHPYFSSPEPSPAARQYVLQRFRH
Cyclin-dependent kinase 1 (Homo sapiens), sequence (P06493 whole entry, looked up): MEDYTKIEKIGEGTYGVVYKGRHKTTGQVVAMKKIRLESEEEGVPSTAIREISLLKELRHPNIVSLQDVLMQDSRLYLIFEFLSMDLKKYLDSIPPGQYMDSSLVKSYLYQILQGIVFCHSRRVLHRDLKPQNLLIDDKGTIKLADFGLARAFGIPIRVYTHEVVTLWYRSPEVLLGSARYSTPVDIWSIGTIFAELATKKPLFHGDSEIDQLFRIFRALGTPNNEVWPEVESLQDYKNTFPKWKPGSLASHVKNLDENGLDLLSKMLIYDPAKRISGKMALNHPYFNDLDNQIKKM
Casein kinase I isoform gamma-3 (Homo sapiens), sequence (Q9Y6M4 whole entry, looked up, canonical isoform): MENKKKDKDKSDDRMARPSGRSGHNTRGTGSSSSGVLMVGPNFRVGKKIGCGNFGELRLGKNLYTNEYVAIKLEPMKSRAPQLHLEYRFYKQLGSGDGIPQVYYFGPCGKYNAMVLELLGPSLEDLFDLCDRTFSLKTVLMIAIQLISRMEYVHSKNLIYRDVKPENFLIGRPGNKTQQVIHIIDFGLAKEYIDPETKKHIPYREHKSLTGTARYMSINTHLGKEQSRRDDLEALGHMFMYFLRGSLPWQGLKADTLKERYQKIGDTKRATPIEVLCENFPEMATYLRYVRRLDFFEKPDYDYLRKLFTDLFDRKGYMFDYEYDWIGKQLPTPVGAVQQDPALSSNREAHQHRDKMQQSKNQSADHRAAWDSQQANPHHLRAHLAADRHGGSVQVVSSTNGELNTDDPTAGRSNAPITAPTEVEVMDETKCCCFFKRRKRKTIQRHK
Casein kinase I isoform gamma-1 (Homo sapiens), sequence (Q9HCP0 whole entry, looked up, canonical isoform): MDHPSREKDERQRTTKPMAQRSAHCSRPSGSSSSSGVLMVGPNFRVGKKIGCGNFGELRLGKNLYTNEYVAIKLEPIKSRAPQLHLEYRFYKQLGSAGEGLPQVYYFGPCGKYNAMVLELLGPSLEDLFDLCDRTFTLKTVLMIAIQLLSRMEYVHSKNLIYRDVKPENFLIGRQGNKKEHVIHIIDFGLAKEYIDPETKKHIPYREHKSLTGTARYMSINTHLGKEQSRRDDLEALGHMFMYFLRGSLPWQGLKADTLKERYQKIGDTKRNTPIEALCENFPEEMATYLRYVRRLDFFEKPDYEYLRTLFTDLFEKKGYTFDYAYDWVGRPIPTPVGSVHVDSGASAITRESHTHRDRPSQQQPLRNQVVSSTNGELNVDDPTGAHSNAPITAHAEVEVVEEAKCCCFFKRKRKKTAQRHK

For the compound `[O-][S+]1CCN(Cc2ccc(-c3ccc4ncnc(Nc5ccc(OCc6ccccc6)c(Cl)c5)c4c3)o2)CC1`, the inhibition in assay [1] was 2.35%; in assay [2] it was 2.58%; in [3] it was 2.95%; in assay [4], 1.24%; in assay [5], 1.08%; in [6], 1.88%. Also, the inhibition came out at 2.94% in [7]; 1.25% in [8]; 2.34% in [9]; 0.8% in assay [10]; 1.66% in [11]; 0.73% in assay [12]. Moreover, the inhibition in [13] came to 4.22%; in [14], 1.22%; in assay [15], 1.4%; in assay [16], 2.81%; in assay [17] it was 2.09%; in [18], 0.43%. Besides, the inhibition is 1.73% in assay [19] and -1.53% in assay [20].

Take `CS(=O)(=O)CCNCc1nc(-c2ccc3ncnc(Nc4ccc(OCc5cccc(C(F)(F)F)c5)cc4)c3c2)cs1`: the inhibition in assay [1] was determined as 0.57%; in assay [2], 2.83%; in assay [3] it was 2.19%; in assay [4], 0.45%; in assay [5], 0.58%; in assay [6], 0.49%. For the same compound, the inhibition was determined as 4.64% in assay [7]; 1.2% in [8]; 2.03% in [9]; 0.96% in [10]; 1.13% in assay [11]; 0.51% in assay [12]. In addition, the inhibition in assay [13] is -0.03%; in assay [14], 2.33%; in assay [15], 2.13%; in [16] it was 1.96%; in [17] it was -0.45%; in [18], 1.42%. For the same compound, the inhibition in assay [19] is 0.41%; in assay [20], -1.59%.

`N#Cc1c(NC(=O)c2ccccc2F)sc2c1CCCC2`: the inhibition is -0.25% in assay [1]; 0.47% in assay [2]; 0.66% in [3]; 0.05% in assay [4]; 0.04% in assay [5]; -1.71% in assay [6]. The inhibition in assay [7] is -1.69%; in assay [8] it was -1.23%; in [9], -0.65%; in assay [10], -1.34%; in [11] it was -1.07%; in assay [12], -2.12%. Besides, the inhibition in assay [13] was -0.42%; in [14], 1.03%; in assay [15] it was 1.65%; in assay [16], -0.45%; in assay [17], 0.88%; in [18], -2.16%. In addition, the figures for the inhibition in assay [19] and in assay [20] were -0.2% and -1.77%, respectively.

On to `CCn1c(-c2nonc2N)nc2ccc(F)cc21`, for which the inhibition in [1] turned out to be 4.44%; in [2] it was 5.02%; in assay [3] it was 7.33%; in assay [4], 2.94%; in assay [5], 4.64%; in assay [6], 3.7%. Also, the inhibition in assay [7] was 4.99%; in assay [8], 4.91%; in assay [9] it was 5.86%; in assay [10], 5.17%; in assay [11] it was 5.68%; in assay [12], 5.66%. Further, the inhibition in assay [13] amounted to 3.59%; in assay [14], 0.74%; in assay [15], 1.27%; in [16], 1.3%; in assay [17] it was 7.59%; in assay [18], 3.91%. Further, the inhibition in assay [19] came to 5.8%; in [20] it was 3.47%.

For the compound `CCS(=O)(=O)c1ccc(OC)c(Nc2ncc(-c3cccc(OC)c3)o2)c1`, the inhibition is 9.22% in assay [1]; 1.15% in assay [2]; -0.25% in assay [3]; 1.31% in assay [4]; -3.49% in assay [5]; 1.44% in assay [6]. The inhibition was found to be 6.31% in [7]; 2.59% in assay [8]; 6.2% in assay [9]; 1.91% in [10]; 3.73% in [11]; 3.1% in [12]. For the same compound, the inhibition is 5.62% in assay [13]; -0.89% in [14]; 2.51% in [15]; 1.38% in [16]; 5.48% in assay [17]; 2.62% in assay [18]. Also, the inhibition in assay [19] worked out at 7.35%; in [20] it was 0.48%.

In the case of `COC(=O)Nc1nc2cc(Oc3ccc(NC(=O)Nc4cccc(Br)c4)cc3)ccc2[nH]1`, the inhibition in assay [1] was 3.82%; in assay [2] it was 2.91%; in [3], 2.52%; in assay [4], 2.72%; in assay [5], 2.43%; in assay [6], 4.89%. Moreover, the inhibition was 9.35% in assay [7]; 1.77% in assay [8]; 2.02% in [9]; 0.89% in [10]; 1.6% in [11]; -0.42% in assay [12]. In addition, the inhibition was 1.82% in [13]; 1.34% in assay [14]; 2.26% in assay [15]; 3.2% in assay [16]; -0.87% in assay [17]; 1.48% in assay [18]. Further, the inhibition in assay [19] came out at 2.15%; in [20], 2.04%.
